Assay [1] has as its system Wnt5a (protein binding on small-molecule microarray). The experiment in a line: small molecules binding Wnt5a protein – biophysical, small-molecule microarray, 635/667 nm fluorescence, primary screen (AID 1142).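 Further: fluorescence read at 667 nm with signal to noise per printed feature.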 To be noted: 635 nm fluorescence, higher = more signal.
Assay [2] in a line: ATP-based viability of Huh7 replicon cells – cell-based, CellTiter-Glo luminescence, basal, 48 h, cytotoxicity control for HCV replication inhibitor project, primary screen (AID 1143).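 Further: Huh7 hepatoma cells carrying a hepatitis C replication reporter with no stimulus; test concentration not given here.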 The following applies: higher = more signal, called active from +8 up or from −8 down. (A replicon is a self-replicating genome or part of one, used to study replication in cells.)
Assay [3] in a line: Pseudomonas biofilm growth suppression – PAO1 strain, BacTiter-Glo luminescence, LB-PBS, primary screen (AID 1144). To be noted: P. aeruginosa PAO1 biofilm, 12 h, higher = more signal.
Assay [4] is described as follows: basal CRE-LacZ reporter activity in PC12 – cell-based, unstimulated, primary screen (AID 1145). To be noted: no forskolin, luminescence, 4.5 h, higher = more signal, called active from +8 up or from −8 down.
Assay [5] in a line: forskolin-driven CRE-LacZ activity in PC12 – cell-based, CRE-LacZ reporter, forskolin-stimulated, primary screen (AID 1146).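 Further: PC12 cells with 6xCRE LacZ reporter stimulated by forskolin 10 µM; beta-galactosidase reporter signal reflecting CREB driven transcription.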 The following applies: luminescence, 4.5 h, higher = more signal, called active from +8 up or from −8 down.
The target of assay [6] is Streptavidin (Streptomyces avidinii) (UniProt P22629). The experiment in a line: compounds binding control protein streptavidin – biophysical, small-molecule microarray, 635/667 nm fluorescence, artefact control for SMM compound annotation, primary screen (AID 1147).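 Further: signal reflects streptavidin binding to arrayed compounds as a control protein.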 To be noted: higher = more signal.
Sequence of Streptavidin (Streptomyces avidinii) (P22629 whole entry, looked up): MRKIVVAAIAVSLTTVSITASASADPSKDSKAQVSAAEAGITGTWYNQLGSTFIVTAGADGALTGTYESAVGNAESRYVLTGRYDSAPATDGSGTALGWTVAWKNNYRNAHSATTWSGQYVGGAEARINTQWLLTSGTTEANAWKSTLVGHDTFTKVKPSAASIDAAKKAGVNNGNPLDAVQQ
A short description of assay [7]: probe aInhba binding on compound microarray – biochemical, small-molecule microarray, 635/667 nm fluorescence, primary screen (AID 1148).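 Further: score merges 667nm spot fluorescence with signal-to-noise for antibody binding to printed compounds.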 To be noted: higher = more signal.
Assay [8] addresses Torsin-1A (Homo sapiens) (UniProt O14656). The experiment in a line: TOR1A wild-type binding on microarray – cell lysate, small-molecule microarray, lysate, 635/667 nm, primary screen (AID 1149). To be noted: COS7 hTOR1A-WT lysate, 635 nm fluorescence, higher = more signal.
For assay [9] the target is unchanged. The experiment in a line: torsin A mutant lysate binding on microarrays – cell lysate, small-molecule microarray, COS7 lysate, 635/667 nm fluorescence, primary screen (AID 1150).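 Further: score pools 667 nm emission and signal to noise measuring lysate protein binding.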 The following applies: COS7 hTOR1A mutant lysate, 635 nm fluorescence, higher = more signal.
Assay [10] concerns Sonic hedgehog protein (Shh). The experiment in a line: Sonic hedgehog microarray binding compounds – biochemical, small-molecule microarray, 635/667 nm fluorescence, primary screen (AID 1151).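 Further: Shh protein binding to compounds spotted on small-molecule microarray slides; score combines spot fluorescence intensity with signal-to-noise across triplicate slides.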 The following applies: 635 nm fluorescence, higher = more signal.
Assay [11] is described as follows: optical density shifts of acrAB sulA E. coli – strain DRC41, OD650, 48 h, E. coli filamentation inducer project, primary screen (AID 1152).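 Further: E. coli MC1000 strain DRC41 lacking acrAB efflux pump and sulA.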 To be noted: higher = more signal, called active from +8 up or from −8 down.
Assay [12] can be described thus: probe aLefty1 binding on compound microarray – biochemical, small-molecule microarray, 635/667 nm fluorescence, primary screen (AID 1153).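 Further: score merges spot fluorescence with signal-to-noise ratio from the scanned slide images.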 The following applies: higher = more signal.
The nature of assay [13]: plasmodial surface anion channel blockers, osmotic lysis – cell-based, P. falciparum Indochina, OD700, 1 h, primary screen (AID 1154). To be noted: P. falciparum Indochina infected RBC osmotic lysis, higher = more signal, called active from +8 up or from −8 down.
Assay [14] can be described thus: plasmodial surface anion channel blockers, osmotic lysis – cell-based, P. falciparum Indochina, OD700, 2 h, primary screen (AID 1155).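 Further: lysis reports solute entry through the parasite surface anion channel PSAC.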 The following applies: P. falciparum Indochina infected erythrocytes, higher = more signal, called active from +8 up or from −8 down.
Assay [15] can be described thus: changes in parasitized red cell lysis, either direction – P. falciparum Indochina, OD700, 3 h, PSAC antagonist project, primary screen (AID 1156). The following applies: P. falciparum-infected erythrocytes, osmotic lysis, higher = more signal, called active from +8 up or from −8 down.
Assay [16] in a line: plasmodial surface anion channel blockers, osmotic lysis – cell-based, P. falciparum Indochina, OD700, 18 h, primary screen (AID 1157). The following applies: P. falciparum Indochina infected erythrocytes, osmotic lysis OD700, 18 h; higher = more signal, called active from +8 up or from −8 down.
Assay [17] is described as follows: S6 kinase pathway phospho-S6 level changes – cell-based, A549, cytoblot, luminescence, serum-stimulated, primary screen (AID 1158).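 Further: serum-stimulated A549 lung adenocarcinoma cells; signal is phosphorylated S6 detected by cytoblot immunostaining with HRP secondary.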 To be noted: 5 h, higher = more signal.
For assay [18], the target named is NADPH oxidase 2 (Homo sapiens) (UniProt P04839). The experiment in a line: compounds shifting NOX2 Amplex Red fluorescence – cell-based, HEK293-NOX2, PMA-stimulated, NOX inhibitor project, primary screen (AID 1159). Further: test concentration not given here. To be noted: 45 min, higher = more signal, called active from +8 up or from −8 down.
Sequence of NADPH oxidase 2 (Homo sapiens) (P04839 whole entry, looked up): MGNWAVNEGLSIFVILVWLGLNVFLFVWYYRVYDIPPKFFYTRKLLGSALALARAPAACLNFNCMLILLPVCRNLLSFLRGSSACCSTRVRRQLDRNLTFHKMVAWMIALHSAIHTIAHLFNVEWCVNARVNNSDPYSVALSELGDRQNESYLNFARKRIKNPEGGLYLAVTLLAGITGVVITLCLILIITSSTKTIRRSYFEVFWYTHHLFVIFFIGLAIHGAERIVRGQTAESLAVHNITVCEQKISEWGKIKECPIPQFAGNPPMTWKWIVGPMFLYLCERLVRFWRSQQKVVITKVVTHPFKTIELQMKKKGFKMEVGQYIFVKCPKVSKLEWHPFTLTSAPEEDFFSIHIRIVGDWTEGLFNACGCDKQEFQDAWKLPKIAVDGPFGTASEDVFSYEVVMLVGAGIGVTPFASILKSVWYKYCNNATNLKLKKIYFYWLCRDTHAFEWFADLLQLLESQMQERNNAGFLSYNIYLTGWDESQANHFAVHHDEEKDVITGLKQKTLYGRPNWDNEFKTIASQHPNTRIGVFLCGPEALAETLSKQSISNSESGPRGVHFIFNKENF
Assay [19] deals with NADPH oxidase 4 (Homo sapiens) (UniProt Q9NPH5). The experiment in a line: compounds shifting NOX4 Amplex Red fluorescence – cell-based, HEK293-NOX4, tetracycline-induced, NOX inhibitor project, primary screen (AID 1160). The following applies: HEK293-NOX4, Amplex Red H2O2 fluorescence, 45 min; higher = more signal, called active from +8 up or from −8 down.
Sequence of NADPH oxidase 4 (Homo sapiens) (Q9NPH5 whole entry, looked up): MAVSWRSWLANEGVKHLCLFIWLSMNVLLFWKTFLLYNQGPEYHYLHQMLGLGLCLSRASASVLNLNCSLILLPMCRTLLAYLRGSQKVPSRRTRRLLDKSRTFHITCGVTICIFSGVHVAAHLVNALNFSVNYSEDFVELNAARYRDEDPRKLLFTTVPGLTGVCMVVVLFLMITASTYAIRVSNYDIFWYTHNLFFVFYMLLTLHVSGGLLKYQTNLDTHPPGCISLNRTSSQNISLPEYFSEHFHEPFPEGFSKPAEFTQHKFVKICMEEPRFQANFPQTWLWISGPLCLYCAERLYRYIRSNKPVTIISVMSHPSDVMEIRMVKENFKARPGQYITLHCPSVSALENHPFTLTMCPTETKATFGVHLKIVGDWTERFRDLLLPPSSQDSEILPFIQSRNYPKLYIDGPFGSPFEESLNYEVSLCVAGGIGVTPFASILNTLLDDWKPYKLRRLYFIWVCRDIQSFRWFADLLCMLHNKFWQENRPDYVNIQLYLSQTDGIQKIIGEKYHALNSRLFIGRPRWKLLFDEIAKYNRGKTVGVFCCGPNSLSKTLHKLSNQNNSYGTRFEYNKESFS
Assay [20] addresses NADPH oxidase 5 (Homo sapiens) (UniProt Q96PH1). The experiment in a line: compounds shifting NOX5 Amplex Red fluorescence – cell-based, HEK293-NOX5, NOX inhibitor project, primary screen (AID 1161). The following applies: HEK293-NOX5, ionomycin, 45 min, higher = more signal.

Calls of active or inactive are those of the source. Unless noted, how the calls were made is not given here.

Sequence of NADPH oxidase 5 (Homo sapiens) (Q96PH1 whole entry, looked up): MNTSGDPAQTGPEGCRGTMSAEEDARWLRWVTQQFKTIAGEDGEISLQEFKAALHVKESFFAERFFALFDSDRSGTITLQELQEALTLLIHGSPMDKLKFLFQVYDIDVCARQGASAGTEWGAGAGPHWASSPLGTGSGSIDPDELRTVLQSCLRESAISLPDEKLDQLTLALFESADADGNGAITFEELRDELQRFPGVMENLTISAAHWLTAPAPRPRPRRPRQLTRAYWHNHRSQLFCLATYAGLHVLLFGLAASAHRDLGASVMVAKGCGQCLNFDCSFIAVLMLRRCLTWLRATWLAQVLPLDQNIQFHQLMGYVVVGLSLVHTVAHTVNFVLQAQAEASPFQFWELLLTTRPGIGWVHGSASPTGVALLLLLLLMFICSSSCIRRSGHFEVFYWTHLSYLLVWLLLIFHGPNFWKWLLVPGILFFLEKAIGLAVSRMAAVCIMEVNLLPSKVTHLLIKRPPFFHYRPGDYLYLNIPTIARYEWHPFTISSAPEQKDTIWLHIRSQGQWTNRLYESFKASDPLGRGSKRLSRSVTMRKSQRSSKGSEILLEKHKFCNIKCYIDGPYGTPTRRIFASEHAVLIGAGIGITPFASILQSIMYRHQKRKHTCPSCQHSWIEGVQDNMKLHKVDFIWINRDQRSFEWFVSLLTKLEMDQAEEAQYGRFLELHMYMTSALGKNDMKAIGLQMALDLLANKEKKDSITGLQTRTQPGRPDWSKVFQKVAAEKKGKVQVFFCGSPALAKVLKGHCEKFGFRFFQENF
Sequence of Torsin-1A (Homo sapiens) (O14656 whole entry, looked up): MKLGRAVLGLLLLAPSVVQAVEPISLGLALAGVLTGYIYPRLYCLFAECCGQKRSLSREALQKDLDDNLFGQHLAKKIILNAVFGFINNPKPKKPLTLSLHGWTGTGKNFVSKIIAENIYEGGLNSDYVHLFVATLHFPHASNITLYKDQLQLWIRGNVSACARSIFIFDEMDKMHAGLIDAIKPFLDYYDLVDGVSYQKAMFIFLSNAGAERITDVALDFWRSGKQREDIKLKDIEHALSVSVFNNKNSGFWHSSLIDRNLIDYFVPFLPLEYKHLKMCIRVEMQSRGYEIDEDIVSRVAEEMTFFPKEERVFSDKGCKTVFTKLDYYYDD

For `COCCOC(=O)N1C(=O)[C@@]2(c3cc(C#CC4(O)CCCCCC4)ccc31)[C@H](c1ccccc1OCCO)N1[C@H](c3ccccc3)[C@H](c3ccccc3)OC(=O)[C@H]1[C@@H]2C(=O)N1CCN(c2ncccn2)CC1`, the composite z-score in [1] worked out at 0.839; in assay [6], 0.356; in assay [7], 0.153; in [8] it was 0.456; in assay [9] it was 0.699; in assay [10], 0.678. Moreover, the composite z-score in assay [12] was -0.0437. Moreover, the z-score in [2] was -1.86 (inactive); in assay [3], -0.354 (inactive); in assay [4], 0.155 (inactive); in [5], 0.411 (inactive); in [11], 0.888 (inactive); in assay [13] it was 1.67 (inactive). Also, the z-score in assay [14] was 1.31 (inactive); in [15], 0.824 (inactive); in [16] it was 0.712 (inactive); in [17], -0.0324; in assay [18] it was 0.342 (inactive); in assay [19] it was 0.386 (inactive). Further, the z-score in [20] amounted to 1.03.
For the compound `COCCOC(=O)N1C(=O)[C@@]2(c3cc(C#CCCO)ccc31)[C@H](C(=O)N1CCCCCCC1)[C@H]1C(=O)O[C@H](c3ccccc3)[C@H](c3ccccc3)N1[C@@H]2c1ccc(OCCO)cc1`, the composite z-score in assay [1] was determined as 0.87; in assay [6], 1.43; in assay [7], 1.38; in assay [8], 1.8; in [9], 1.44; in assay [10], 1.53. This compound also displayed a composite z-score in assay [12] of 2.45. Further, the z-score in assay [2] is -1.2 (inactive); in [3], -0.589 (inactive); in [4], -0.581 (inactive); in assay [5] it was -0.571 (inactive); in assay [11], 0.712 (inactive); in assay [13], 7.78 (inactive). The z-score was 1.37 (inactive) in assay [14]; -1.22 (inactive) in assay [15]; 0.982 (inactive) in assay [16]; -0.215 in [17]; 0.931 (inactive) in assay [18]; 0.94 (inactive) in [19]. The z-score in [20] was found to be 0.603.
As for `COC(=O)[C@@]1(Cc2ccc(OC)cc2)[C@H]2c3cc(C(=O)N4CCCC4)n(Cc4ccc(O)c(OC)c4)c3C[C@H]2CN1C(=O)c1ccccc1`, the composite z-score in assay [1] is 1.22; in assay [6], 2.18; in [7], 1.21; in [8], -0.208; in assay [9], 0.669; in assay [10], -0.466. In addition, in [12], the composite z-score came to 0.622. The z-score in assay [2] is -1.28 (inactive); in assay [3], -0.117 (inactive); in assay [4], 0.962 (inactive); in [5], 0.549 (inactive); in [11], -0.703 (inactive); in assay [13], 5.08 (inactive). In addition, the z-score in assay [14] is 0.722 (inactive); in assay [15] it was 1.04 (inactive); in [16] it was 0.739 (inactive); in assay [17] it was 0.299; in [18] it was -2.31 (inactive); in [19], -4.7 (inactive). Also, the z-score in assay [20] was -4.33.
`CC1CC/C=C\[C@H]2OC34C=CCN(C(C)(C)C)C(=O)[C@H]3N(CCO)C(=O)[C@@H]4C2C(=O)O1` (stereo not given in full): the composite z-score in assay [1] was -0.276; in [6], -1.59; in assay [7], -0.171; in assay [8], -2.34; in assay [9], -2.49; in assay [10], -0.0338. In [12], this compound registered a composite z-score of -0.0611. For the same compound, the z-score in assay [2] was -0.973 (inactive); in assay [3] it was -0.0996 (inactive); in assay [4], -0.753 (inactive); in assay [5], -0.237 (inactive); in assay [11], 0.583 (inactive); in assay [13], 2.16 (inactive). Moreover, the z-score in assay [14] was 0.518 (inactive); in assay [15], -0.474 (inactive); in assay [16], 0.31 (inactive); in assay [17], 0.615; in assay [18], 1.36 (inactive); in [19] it was 0.126 (inactive). Moreover, the z-score in [20] was found to be 2.57.

Values taken from PubChem BioAssay.
